Screening results as filed in PubChem BioAssay.
ELG1 DNA repair – qHTS screen for small molecules that inhibit ELG1-dependent DNA repair in human embryonic kidney (HEK293T) cells expressing luciferase-tagged ELG1. AID 504467, 2011. hit rate 2.3% among 330,000. HEK293T ELG1-luciferase reporter, luminescence, 16 h; DNA damage induced by 5-fluorouridine. Potency, µM (doses to about 46.1 µM), for the others: at the top dose activity change, negative = inhibition, usual class: inhibitors; also: % is scaled to controls: 0 for no effect and ±100 for the full control effect; nearly all actives have a fitted effect of over 55% in size
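DMSO vehicle served as the neutral condition. Each well held 2,000 cells given 5-fluorouridine plus compound; after 16 hr at 37 °C/5% CO2, ONE-Glo was added and luciferase measured 30 min later.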
FLuc modulator – qHTS profiling assay for firefly luciferase inhibitor/activator using purifed enzyme and Km concentrations of substrates (counterscreen for miR-21 project); Luciferin 4-monooxygenase (Photinus pyralis), P08659; Potency, µM (doses to about 57.5 µM), inactives show top-dose activity change, negative = inhibition, most hits filed as inhibitors; purified FLuc, Km substrates, luminescence inhibition; hit rate 6.9% among 360,000; AID 588342, 2011;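 also: plate controls were vehicle for no effect and reference inhibitor for full effect; nearly all actives have a fitted effect of over 55% in size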
Target sequence (P08659 whole entry, looked up): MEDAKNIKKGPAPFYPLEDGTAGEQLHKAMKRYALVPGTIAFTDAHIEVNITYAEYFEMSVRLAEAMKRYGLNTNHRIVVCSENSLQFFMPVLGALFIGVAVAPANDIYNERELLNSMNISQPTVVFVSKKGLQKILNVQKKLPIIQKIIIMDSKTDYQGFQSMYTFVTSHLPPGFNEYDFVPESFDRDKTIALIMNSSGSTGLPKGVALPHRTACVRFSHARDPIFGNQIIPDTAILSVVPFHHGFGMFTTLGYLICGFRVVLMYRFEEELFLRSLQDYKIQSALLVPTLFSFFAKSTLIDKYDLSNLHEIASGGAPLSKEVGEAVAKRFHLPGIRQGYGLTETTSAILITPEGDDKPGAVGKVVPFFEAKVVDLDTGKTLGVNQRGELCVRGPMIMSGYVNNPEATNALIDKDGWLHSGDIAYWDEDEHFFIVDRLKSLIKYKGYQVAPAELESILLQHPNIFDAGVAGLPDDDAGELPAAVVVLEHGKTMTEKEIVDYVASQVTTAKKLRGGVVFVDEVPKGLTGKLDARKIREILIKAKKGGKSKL
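Purified P. pyralis luciferase, 10 nM final, with Km-level 10 uM D-luciferin and 10 uM ATP in 50 mM Tris acetate pH 7.5, 10 mM Mg acetate, 0.01% Tween-20, 0.05% BSA; 6-point qHTS titration about 60 µM downward; luminescence read.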
Rab9 promoter act – qHTS Assay for Rab9 Promoter Activators. Huh7 Rab9 promoter-luciferase reporter, luminescence, 24 h. Potency, µM (series often up to 9.22 µM), for inactives: at the top dose activation, negative = inhibition, actives largely listed as activators. hit rate 2.8% among 320,000; also: % of control where 0% means no effect; nearly all actives have a fitted effect of over 60% in size
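Rab9 promoter-driven luciferase in stably transfected Huh7 cells; 1500 cells/well rested 2 h, exposed to compound in DMSO for 24 h at 37 °C, 5% CO2. Luminescence read 10 min after adding luciferase reagent at ambient temperature.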
ELG1 genotoxic – qHTS screen for small molecules that induce genotoxicity in human embryonic kidney (HEK293T) cells expressing luciferase-tagged ELG1. Potency, µM (highest dose often 46 µM), for the others: top-dose activity change, positive = activation, actives largely listed as activators. AID 504466, 2011. HEK293T ELG1-luciferase reporter, luminescence, 16 h. hit rate 1.3% among 330,000; also: % of control where 0% means no effect; nearly all actives have a fitted effect of over 60% in size
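After overnight (16 hr) compound treatment at 37 °C, ELG1-luciferase HEK293T cells were lysed with ONE-Glo; luminescence quantified 30 min later at room temperature.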
NPC1 prom act – qHTS Assay for NPC1 Promoter Activators; hit rate 2.4% among 320,000; AID 485313, 2010; Huh7 NPC1 promoter luciferase reporter, 24 h; Potency, µM (series often up to 9.22 µM), for inactives: at the top dose activation, usual class: activators; also: % of control where 0% means no effect; nearly all actives have a fitted effect of over 60% in size
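Huh7 cells stably carrying NPC1 promoter–luciferase, plated in Opti-MEM with 10% FBS for 2 h, were exposed to compound in DMSO for 24 h at 37 °C; luciferase reagent was added for 10 min and luminescence read.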
SMN2 splice up – qHTS Assay for Enhancers of SMN2 Splice Variant Expression | Potency, µM (titrated, usually from 46.1 µM), for the others: top-dose activity change, positive = activation, usual class: activators | HEK293 SMN2-luciferase splicing reporter, luminescence, 30-36 h | hit rate 2.8% among 210,000; also: % of control where 0% means no effect; nearly all actives have a fitted effect of over 55% in size
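HEK293 cells carry an SMN2 […]–luciferase reporter in which exon 7 inclusion puts luciferase in frame. Cells were plated 10-12 h before compound addition, then incubated 30-36 h at 37C. ONE-Glo luminescence was read; sodium butyrate at 4.5 mM final served as control.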
* hit, by the source's call; ? = inconclusive; nt = not tested or not shown; [ ] = dose if it differs, or a comment. An excerpt weighted towards active compounds, which were near 9.2% of everything screened. Calls follow the shape of the dose curve; as a rule, active = well fitted curve in the direction sought with a large enough effect; inconclusive = small, poorly fitted or top-dose-only effect, or another doubt; inactive = no such curve, though single readings can be large; an effect the other way counts as inactive or inconclusive. Potency is read from the fitted curve at half-maximal effect.

SMILES	ELG1 DNA repair	FLuc modulator	Rab9 promoter act	ELG1 genotoxic	NPC1 prom act	SMN2 splice up
Cc1ccc(NC(=O)N2CCc3ccccc32)cc1	?	0.536µM*	0.631µM*	?	0.708µM*	1.26µM*
Cc1cc(Nc2ncc(Cl)cc2Cl)n(-c2ccccc2)n1	23.7%	-5.2%	-6.2%	7.2%	-1.7%	-21.0%
CCN(CC)c1ccc(/C=C(\C#N)c2ccccn2)cc1	?	1.07µM*	0.126µM*	?	0.447µM*	1.41µM*
COc1ccc(CN(C)S(=O)(=O)c2nnc(NC(=O)C(C)C)s2)cc1OC	nt	-3.8%	nt	nt	nt	nt
COc1ccccc1OCc1nc(-c2cccc(C)c2)no1	nt	8.49µM*	nt	nt	nt	?
CC1CCC(NC(=O)C2CCN(c3c4c(nc5ncnn35)CCC4)CC2)CC1 (stereo not given)	18.5%	?	0.0%	3.0%	1.9%	nt
COc1cccc(Cc2nc3ccccc3nc2SCC(=O)NCCc2ccccc2)c1	nt	-16.6%	nt	nt	nt	nt
COc1ccc(-c2nn(-c3cccc(F)c3)c3c2cnc2cc(OC)c(OC)cc23)cc1	nt	-3.4%	nt	nt	nt	nt
Cc1nnc(SCC(=O)Nc2nc(-c3ccc(F)cc3)cs2)[nH]c1=O	-3.2%	16.9µM*	-1.4%	1.8%	-5.0%	1.3%
COc1cc(CNC(=O)c2cnc(C)cn2)cc(OC)c1	-1.0%	-2.9%	-2.3%	2.9%	6.1%	nt
Cn1c(N2CCN(c3ccccn3)CC2)nc2c1c(=O)n(Cc1ccc(Cl)cc1)c(=O)n2C	16.4µM*	-0.7%	-12.4%	-23.6%	-2.0%	-56.5%
COc1ccccc1CNC(=O)c1ccc(Cn2c(SCc3ccccc3)nc3cccnc32)cc1	nt	4.78µM*	nt	nt	nt	nt
Cc1csc2nc(COc3ccccc3NC(=O)c3ccc(C(C)(C)C)cc3)cc(=O)n12	nt	-16.3%	nt	nt	nt	4.3%
Cc1ccc(NC(=O)CN2C(=O)C3(SCC(=O)N3c3ccc(F)c(F)c3)c3ccccc32)c(C)c1 (stereo not given)	nt	3.8%	nt	nt	nt	nt
Cc1ccc(-c2cn3nc(N4CCCC(C(=O)Nc5ccc(F)cc5)C4)sc3n2)cc1 (stereo not given)	nt	12µM*	nt	nt	nt	nt
CC(=O)Nc1cccc(C(=O)/C=C/c2ccc(C)cc2)c1	-14.5%	4.78µM*	-5.6%	8.8%	0.3%	-3.6%
O=C(COC(=O)c1cccc(-n2cnnn2)c1)c1ccc(Br)cc1	?	6.75µM*	?	?	?	nt
O=C1CCCc2nc(N3CCc4ccccc43)ncc21	?	2.69µM*	1.58µM*	3.26µM*	3.16µM*	12.6µM*
Cc1cc(NC(=O)COC(=O)C2CCN(C(=O)c3ccc(Cl)cc3)CC2)no1	-3.2%	0.8%	0.7%	-0.5%	-1.6%	-0.4%
O=C(Nc1cccc(C(=O)O)c1)Nc1cccc2ccccc12	?	2.13µM*	3.55µM*	8.4%	2µM*	nt
Cc1sc(NC(=O)CN2CCN(c3ccccn3)CC2)c(C#N)c1C	11.6µM*	-1.2%	8.7%	-1.6%	-4.2%	-10.3%
O=C(Nc1ncc(Cc2ccccc2Cl)s1)c1ccc(-c2cccc([N+](=O)[O-])c2)o1	13µM*	-0.8%	-9.1%	-4.5%	-4.4%	nt
Cc1noc(C)c1S(=O)(=O)Nc1ccc(C(C)C)cc1	-0.4%	0.6%	-1.6%	-0.2%	-3.4%	nt
COc1ccc(OCc2cc(C(=O)N(C)Cc3nccn3C)no2)c2ccccc12	0.9%	6.3%	-0.1%	-4.9%	-3.1%	nt
Cn1c(-c2ccc3c(c2)OCO3)cc(=O)c2ccccc21	-31.4%	-11.2%	-7.6%	-6.7%	-3.2%	5.2%
SMILES	ELG1 DNA repair	FLuc modulator	Rab9 promoter act	ELG1 genotoxic	NPC1 prom act	SMN2 splice up
COc1cccc(-c2nc(-c3ccc(NC(=O)c4cccnc4)cc3)no2)c1	14.7%	?	29.6%	12.6%	?	-10.8%
N#CC1=C(N)NC(SCc2ccccc2)=C(C#N)C12CCCCC2	?	-2.5%	6.9%	-6.4%	-1.9%	-22.6%
CCOC(=O)c1c(C)[nH]c(C(=O)OCC(=O)N2CCN(S(=O)(=O)c3ccc(C)cc3C)CC2)c1C	12.6µM*	-0.1%	-8.8%	-5.9%	0.2%	nt
CN1/C(=C\C(=O)COC(=O)c2ccc(O)c(O)c2)C(C)(C)c2ccccc21	20.6µM*	-13.9%	0.4%	5.7%	-17.2%	-1.5%
O=C(Cc1ccccc1[N+](=O)[O-])NCc1ccc(Cl)cc1Cl	?	6.01µM*	3.55µM*	?	3.98µM*	nt
N#Cc1ccc[n+](CC(=O)c2ccc(NC(=O)c3ccccc3)cc2)c1	?	?	14.9%	2.5%	13.1%	nt
COc1ccc(C(=O)OCc2csc(C)n2)c(O)c1	?	15.1µM*	?	?	?	1.8%
N#Cc1c(SCC(=O)Nc2nc3ccc(Br)cc3s2)sc2c(O)cc(=O)[nH]c12	20.3%	?	25.6%	-0.3%	26.0%	nt
CCCOC(=O)c1c(NC(=O)c2cc3ccccc3c(=O)o2)sc2c1CCC(C)C2 (stereo not given)	nt	0.1%	nt	nt	nt	-14.7%
C=C(C)[C@@H]1CC=C(CN2CCN(Cc3ccccc3)CC2)CC1	11.4%	4.9%	-1.8%	-4.1%	2.9%	nt
CC1(C)CC(=O)c2cnc(N3CCc4ccccc4C3)nc2C1	?	2.69µM*	?	1.84µM*	2.82µM*	-34.9%
CC(=O)COc1cccc2ccc(/C=C/c3ccc(Br)s3)nc12	4.3%	19µM*	?	-5.4%	?	nt
CCOc1ccc(NC(=O)CNC(=O)Cc2ccccc2)cc1	9.4%	4.8%	2.3%	1.8%	1.3%	nt
COc1cc(/C=N/Nc2snc(SC)c2C#N)cc(OC)c1OC	-1.5%	?	-34.2%	-2.2%	-32.9%	-47.7%
Cc1cc(F)ccc1Nc1nc2ccc(Cl)cc2n2cnnc12	nt	2.7%	nt	nt	nt	7.4%
COc1ccc(-c2csc(Nc3ccccc3)[n+]2CC(O)c2ccc([N+](=O)[O-])cc2)cc1 (stereo not given)	20.6µM*	0.7%	-4.9%	-10.1%	5.5%	nt
Cc1cc(C(=O)Nc2ccccc2C(=O)O)oc1C	?	19µM*	7.6%	9.1%	12.1%	nt
Cc1ccc(Cl)cc1NC(=O)c1ccc(NC(=O)N2CCSc3ncccc32)cc1	nt	-11.2%	nt	nt	nt	nt
Cc1ccc(/C=N/N2CCN(c3ccccn3)CC2)cc1	?	9.53µM*	?	?	29.5%	17.7%
